Experimental data taken from PubChem BioAssay (EPA / NIEHS).
Results filed as inconclusive are left out. Calls of active or inactive are those of the source. The calls were made as follows: active = hit-call score of the fitted dose curve at least 0.9, where 1 is the maximum; inconclusive = response in the unintended direction; inactive = score below 0.9.

target: Glycogen synthase kinase-3 beta (Homo sapiens) (UniProt P49841); assay: NVS_ENZ_hGSK3b: NovaScreen (NVS) Enzymatic Assay for human Glycogen Synthase Kinase-3 beta (GSK3b) (AID 2283165)
Sequence (P49841 whole entry, looked up): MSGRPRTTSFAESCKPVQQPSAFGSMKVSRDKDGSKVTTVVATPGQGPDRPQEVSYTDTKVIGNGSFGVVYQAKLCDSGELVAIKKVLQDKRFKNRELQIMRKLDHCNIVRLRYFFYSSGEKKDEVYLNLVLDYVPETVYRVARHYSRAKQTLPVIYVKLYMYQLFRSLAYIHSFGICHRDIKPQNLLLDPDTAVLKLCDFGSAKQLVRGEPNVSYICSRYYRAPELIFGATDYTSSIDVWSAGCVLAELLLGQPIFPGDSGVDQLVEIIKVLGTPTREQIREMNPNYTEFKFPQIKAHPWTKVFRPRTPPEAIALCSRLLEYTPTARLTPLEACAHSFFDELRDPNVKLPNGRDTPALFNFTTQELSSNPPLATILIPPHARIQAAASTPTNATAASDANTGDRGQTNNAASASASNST
Description: NVS_ENZ_hGSK3b is a biochemical, single-readout assay that uses extracted gene-proteins in a cell-free assay. Measurements were taken 1 hour after chemical dosing in a 384-well plate.NVS_ENZ_hGSK3b is one of one assay component(s) measured or calculated from the NVS_ENZ_hGSK3b assay. It is designed to make measurements of enzyme activity, a form of enzyme reporter, as detected with fluorescence intensity signals by Fluorescence and electrophoretic mobility shift technology.Data from the assay component NVS_ENZ_hGSK3b was analyzed into 1 assay endpoint. This assay endpoint, NVS_ENZ_hGSK3b, was analyzed in the positive analysis fitting direction relative to DMSO as the negative control and baseline of activity. Using a type of enzyme reporter, loss-of-signal activity can be used to understand changes in the enzymatic activity as they relate to the gene GSK3B. Furthermore, this assay endpoint can be referred to as a primary readout, because this assay has produced multiple assay endpoints where this one serves a enzymatic activity function. To generalize the intended target to other relatable targets, this assay endpoint is annotated to the kinase intended target family, where the subfamily is serine/threonine kinase.
Binding assays used specific radioligands (tritiated, iodinated) with non-radioactive competitive displacement ligands in agonist or antagonist protocols (as indicated) and various reference compounds and inhibitors to titrate specific binding to receptors and transporters. Most enzyme assays (CYPs, kinases, phosphatases, proteases, HDACs) used recombinant protein and specific substrates (fluorescence mostly, some colorimetric and radioactive) and inhibitors, followed by a biochemical separation of substrate and product. All assays for the biochemical HTS were initially run in duplicate at a single concentration (10 uM for CYP450 assays and 25 uM for all others). Assay-chemical combinations meeting a pre-defined threshold (e.g., 30% inhibition and other criteria defined below) were then run in singleton concentration-response format with maximum concentration of 20 uM for CYPs and 50 uM for all others. Each assay was run with positive and negative controls, and concurrent controls on every plate. The follow-up (secondary) screen tested active chemical-pairs in concentration series, as well as a few additional assays not tested in the primary screen, some selected negative inactives, and several cases re-run in the concentration series for confirmatory purposes.

outcome, inactive:
c1ccc2occc2c1
COc1ccc(OC(F)(F)F)cc1CN[C@H]1CCCN[C@H]1c1ccccc1
Cc1occc(=O)c1O
CC1(C)C(=O)NC(=O)N1CO
COC(=O)CCCC(=O)OC
O=C(Oc1ccccc1)c1cccc(C(=O)Oc2ccccc2)c1
S=c1[nH]c2ccccc2s1
Oc1ccc(O)cc1
CCOCCOCCO
CC(C)c1cccc(C(C)C)c1NC(=O)NS(=O)(=O)c1cc(C(C)(C)O)co1
O=NO
O=C(O)CN(CC(=O)O)CC(=O)O
NC1CCCCC1
CCCC(=O)O
C/C=C/c1ccc(OC)cc1
CN(C)C(=O)NC1(c2ccccc2)CCN(CCC[C@]2(c3ccc(Cl)c(Cl)c3)CCCN(C(=O)c3ccccc3)C2)CC1
Nc1nc(=S)c2[nH]cnc2[nH]1
O=C1OC(c2ccc(O)cc2)(c2ccc(O)cc2)c2ccccc21
C=CCc1ccc(OC)c(OC)c1
CCc1cc(C2=C(C(=O)O)N(c3ccccc3C(F)(F)F)S(=O)(=O)c3ccccc32)cc2c1OCO2
